Reference: ChEMBL document CHEMBL4513216, “Probing the Open Global Health Chemical Diversity Library for Multistage-Active Starting Points for Next-Generation Antimalarials” (ACS Infect Dis, 2020)
The whole screen tested about 69,000 compounds, of which about 8,600 (12%) showed an effect of 50% or more. Many of the other results were omitted from the sample, so strong results are more common in it than they were.

These molecules were tested on Plasmodium berghei (assay: Screen against P. berghei liver stage (PbLuc), transformed with Luciferase, at 10uM). Conditions: tested at 10 uM.
Format: functional, HepG2

| SMILES | INHIBITION [%] |
| --- | --- |
| Cc1nnc2n1CCN(C(=O)C1CCC(n3cccc3)CC1)C2 (configuration not stated) | 20.8 |
| CCn1cc(-n2cc3nc(N4CCN(C)CC4)[nH]cc-3c2=O)cn1 | -5.53 |
| COc1cccc(-c2nc(C)c(C(=O)N[C@H](CO)CC(C)C)s2)c1 | -23.7 |
| Cc1noc([C@]23COC[C@H]2CN(C(=O)CN(C)C)C3)n1 | 46.6 |
| O=C1COC2(CCN(Cc3nccs3)CC2)CN1c1ccccc1 | 35.6 |
| Cc1ncc(CNCCO)c2cc(C(=O)c3ccc(Br)cc3)oc12 | 59.2 |
| CCNc1nc(N(C)C)nc(-n2cnc(SC)n2)n1 | 46.1 |
| Cc1csc2c(C3CCCN(C(=O)Cn4cncn4)C3)nc(C)n12 (configuration not stated) | 7.19 |
| CCc1nc(N2CCOCC2)ncc1C(=O)NC(c1cccs1)C(C)C (configuration not stated) | 29.5 |
| CCC(CO)NCc1ccc(-c2ccc(Br)cc2)o1 (configuration not stated) | -11.6 |
| COc1cccc(-c2ccnc3nc(N4CCCCC4)[nH]c(=O)c23)c1 | 14.3 |
| CC(C)(C)c1cc(NC(=O)CN2CCCC2Cn2cccn2)on1 (configuration not stated) | 53 |
| CCc1nc(CN2CCCN(C(=O)c3ccco3)CC2)cs1 | 53.9 |
| Cc1noc(C)c1-c1nc(C2CCCN(C(=O)CN)C2)ccc1CO (configuration not stated) | 37.1 |
| CC(C)Cc1nc(NC(=O)c2cc(-c3cccnc3)n[nH]2)n[nH]1 | 40.1 |
| CC(C)Cc1cc(CNC(=O)c2cccc3c2NCCC3)no1 | 44.3 |
| CCc1csc(C2CCCN(C(=O)c3ccccn3)C2)n1 (configuration not stated) | 14.1 |
| CCn1ncc2c1CN(C(=O)Cc1cccs1)CC2COC (configuration not stated) | -27.9 |
| CCn1cc(CN2CCC(CCC(=O)Nc3ccccc3Cl)CC2)cn1 | 49.5 |
| Cc1cc(C)c2cc(CNCCCN3CCOCC3)c(=O)[nH]c2c1 | 3.91 |
| O=C(NCCNc1ncccn1)C1CC(=O)N(C2CCCC2)C1 (configuration not stated) | 21.6 |
| Cc1cc(C(=O)N2CCn3cc(CN4CCOCC4)nc3C2)no1 | 68.4 |

| SMILES | INHIBITION [%] |
| --- | --- |
| N#Cc1ccc(C(=O)O)nc1C=Cc1cccc(Br)c1 | 39.4 |
| Cc1cccc(C(C)CNC(=O)N2CCC3(C2)OCCO3)c1 (configuration not stated) | 52.6 |
| CCOc1ccc(N(CC(=O)c2ccccc2)C2=NCCCCC2)cc1 | 68.7 |
| CN(C(=O)Cc1coc(-c2cccs2)n1)C1(C#N)CCC1 | 27.9 |
| CCCc1noc(C(C)N2CC(n3cccn3)C2)n1 (configuration not stated) | 8.77 |
| CC(=O)NC1CCCN(c2nc3ccccc3cc2CO)C1 (configuration not stated) | 66.5 |
| CS(=O)(=O)N1CCOCC2(CCN(Cc3ccoc3)CC2)C1 | 35.5 |
| NC(=O)c1cccc(CS(=O)(=O)CC(O)Cn2cccn2)c1 (configuration not stated) | 4.41 |
| Cc1nn(C)c(C)c1C(=O)N1CCN(c2ccncc2Cl)CC1 | 43.9 |
| Cc1cc(C2CCCN(CCC(=O)N3CCc4ccccc43)C2)n[nH]1 (configuration not stated) | 1.04 |
| Cc1nc(CN2CC3(CCN(c4nccs4)C3)CC2=O)cs1 (configuration not stated) | -3.52 |
| CCn1ccnc1CN1CCN(CC(O)c2ccco2)CC1 (configuration not stated) | 10.55 |
| O=C1NCC2(CCCN(Cc3ccncc3)C2)Oc2ccccc21 (configuration not stated) | 36.4 |
| O=C(Nc1ccc(-c2nnc[nH]2)cc1)C1CCN1Cc1ccccc1 (configuration not stated) | -17.3 |
| CCc1c(C(=O)N2CCN(CC(N)=O)CC2)cnn1C(C)(C)C | 53.8 |
| COCC1CN(S(=O)(=O)c2ccc(C)cc2)Cc2c1cnn2C (configuration not stated) | 34.9 |
| CN(C)C(=O)N1CCC(C(=O)N2CCOC(CC3CCCCC3)C2)CC1 (configuration not stated) | 22.2 |
| Nc1nccnc1C1CN(Cc2ccc(OCC(=O)O)cc2)CCO1 (configuration not stated) | -22.5 |
| CCc1ccc(-c2cn3c(C(=O)N[C@H](C(N)=O)[C@@H](C)O)csc3n2)cc1 | -171 |
| CCCS(=O)(=O)NCCn1ccc(-c2cccs2)n1 | 34.6 |
| CN(C)S(=O)(=O)N1CC[C@]2(O)CCN(CCc3cccc(F)c3)C[C@@H]2C1 | 3.96 |
| CCCN(CCO)C(=O)C1CCC(=O)N(CCc2ccc(Cl)cc2)C1 (configuration not stated) | -39.9 |

| SMILES | INHIBITION [%] |
| --- | --- |
| Cc1nnc(N2CC[C@H]3C[C@H](C(=O)N(C)C)O[C@@H]3C2)s1 | 88.2 |
| CCOCCCC(=O)NCc1cn2cc(Br)ccc2n1 | 11.1 |
| CNC(=O)c1ccc(C2CN(C(=O)c3cnn(C)c3)CCO2)nc1 (configuration not stated) | 29.2 |
| CC(C)CC(=O)N1CC(=O)c2sc(NC3CCCCC3)nc2C1 | 10 |
| O=C(NCC1CCS(=O)(=O)C1)N(Cc1ccco1)C1CC1 (configuration not stated) | 38.2 |
| Cc1c(C(C)NC(=O)Nc2ccccc2F)cnn1C (configuration not stated) | 61.9 |
| CC(C)CNC(=O)C1(Cc2ccccc2-c2cccs2)CCNC1 (configuration not stated) | 14.7 |
| CCCN(CCC)C(=O)Cn1c(SC)nc2ccsc2c1=O | 39.1 |
| Cc1n[nH]c(C)c1C1CCCN1C(=O)NCC(=O)NC(C)(C)C (configuration not stated) | 43.3 |
| CC(=O)N1[C@H](Cn2cncn2)C[C@@H]2CN(C(=O)c3ccoc3)CC[C@@H]21 | -22.1 |
| Cc1ccc(C(CNCc2c[nH]nc2C)N(C)C)cc1 (configuration not stated) | -4.33 |
| COc1ccc(S(=O)(=O)N2Cc3c(CN(C)C)nn(C)c3C2)cc1 | -6.23 |
| CN(C)CCCN(CCC#N)C(=O)Nc1ccc2[nH]ccc2c1 | 35.9 |
| CN(C)CCO[C@H]1CN(Cc2ccoc2)[C@@H]2COC[C@H]12 | 3.25 |
| CCc1nnsc1C(=O)N(C)Cc1nnc2n1CCC2 | 22.9 |
| COc1ccccc1OCC(=O)NS(=O)(=O)c1ccc(F)cc1F | 63.3 |
| CN(C)Cc1nc2c(o1)CN(S(=O)(=O)c1cccs1)C2 | 34 |
| c1ccc(C2CCCN(Cc3cc4n(n3)CCNC4)CC2)cc1 (configuration not stated) | 18.4 |
| Cc1cnn(C2CCCN(C(=O)CCc3nccs3)C2)c1 (configuration not stated) | 63.9 |
| COCC[C@]1(O)CCN(Cc2ccccn2)C[C@H]1C | 18.4 |
| Cc1cc(C)n(-c2ccc(CNCc3ccc(F)c(F)c3)cn2)n1 | 13.05 |
| NCCC1CN(Cc2cnc3c(-c4ccccc4)cnn3c2)CCO1 (configuration not stated) | 40.7 |

| SMILES | INHIBITION [%] |
| --- | --- |
| CCn1cc(CNCCNc2ncc(Cl)cc2Cl)cn1 | 15.7 |
| O=C1OCCN1CCNC(=O)C1(N2CCCCC2)Cc2ccccc2C1 | 6.54 |
| COCCc1noc(CN2CCCC(Cn3nc(C)nc3C)C2)n1 (configuration not stated) | 40.9 |
| CCOCC(=O)Nc1ccc(-n2ccc(C(N)=O)n2)cc1 | 10.8 |
| CC(NC(=O)N1CCC(CO)CC1)c1csc2ccccc12 (configuration not stated) | 55.5 |
| CCn1ncc2c1C(COC)N(C(=O)c1ccsc1)CC2 (configuration not stated) | 43.9 |
| NC(=O)C(NC1CCN(CC2CCCCC2)CC1)c1ccccc1 (configuration not stated) | -139 |
| COc1cc(C)sc1C(=O)N1CCCC(n2nc(C)nc2C)C1 (configuration not stated) | 48.2 |
| Cc1cnn(CC2CN(c3ncnc4[nH]ccc34)CCO2)c1 (configuration not stated) | 19.4 |
| CS(=O)(=O)c1ccc(NC(=O)CSc2ccc3c(c2)CCC3)cc1 | 31.2 |
| Nc1cc(N2CCOCC(Cc3ccc4[nH]ccc4c3)C2)ncn1 (configuration not stated) | 66.5 |
| c1ccc(Oc2ncccc2CNCc2ccccn2)cc1 | 19.7 |
| OCC1(Cc2cccc(Cl)c2)CCCN(c2ncccn2)C1 (configuration not stated) | 11.4 |
| CCc1ccc(C(=O)N2CCN(CCO)CC2)o1 | -13.5 |
| COc1ccc2nc(NC(=O)c3c(C(=O)O)cnn3C)sc2c1 | 28.7 |
| Cc1cccc(-c2nccnc2C2CCCN(C)C2)c1 (configuration not stated) | 16.105 |
| COc1cc(CN2C[C@H](OC)[C@]3(CCCO3)C2)ccc1F | 35.2 |
| COC(=O)N1CCc2ccc(NC(=O)c3cn(C)nn3)cc2C1 | -28.4 |
| OCCN1CCN(Cc2coc(-c3ccc(Cl)cc3)n2)CC1 | 11.6 |
| COc1ccccc1C1(O)CCCN(C(=O)c2cnc(SC)nc2)C1 (configuration not stated) | 36.9 |
| O=C(NCc1nnc2ccccn12)N1CCOC(c2ccsc2)C1 (configuration not stated) | 32 |
| c1ccc(-n2cc(CNC3CCc4ncnn4C3)cn2)cc1 (configuration not stated) | 11.6 |

| SMILES | INHIBITION [%] |
| --- | --- |
| Cn1cccc1C(O)CNS(=O)(=O)c1ccccc1Br (configuration not stated) | -29.2 |
| CCOC(=O)NCCC(O)c1ccoc1 (configuration not stated) | 52.1 |
| CS(=O)(=O)N1CCO[C@@H]2CN(Cc3ccc(F)cc3)CC[C@@H]2C1 | 10.5 |
| CCOCC(O)CN1CCN(C(=O)c2ccc(C)nc2)CC1 (configuration not stated) | 24.2 |
| Cc1cnn(CC2CCCCN2Cc2nc(N)c3ccccc3n2)c1 (configuration not stated) | 58.2 |
| O=C1NC(C(=O)NCc2cccnc2Oc2ccc(F)cc2F)CO1 (configuration not stated) | 9.52 |
| COC[C@@]12CCO[C@@H]1CCN(C(=O)COc1ccccc1OC)C2 | -19.9 |
| c1ccc(COC[C@H]2CCC[C@@]23CNCCO3)nc1 | 62.9 |
| CC(C)Cc1nc(CSC2CCCN(c3cnn(C)c3)C2=O)no1 (configuration not stated) | 20.1 |
| Cn1cc(CNC2CCc3c(ccc(=O)n3Cc3cccnc3)C2)cn1 (configuration not stated) | 55.7 |
| CCn1cnnc1CNc1nc(C)nc2scc(CC(C)C)c12 | 44.3 |
| CN(C(=O)c1ccc(S(=O)(=O)NC(C)(C)C)cc1)C1(C#N)CCC1 | 50.4 |
| CC(C)(C)OC(=O)NC1CCC(NC(=O)c2ccc[nH]2)CC1 (configuration not stated) | 12.7 |
| Cc1nc2[nH]cnc(Nc3cnn(C)c3)c-2n1 | -10.6 |
| CSc1nccc(N2CCC3(CCCN(CC4CC4)C3)C2)n1 (configuration not stated) | -21.9 |
| O=C1NC2(CCN(CCc3ccccc3)CC2)CC1c1ccccc1 (configuration not stated) | 52.6 |
| Cc1nc2c(c(NCC(=O)NC(C)C)n1)Cc1ccccc1OC2 | 5.87 |
| COc1ccc(Cn2cc(C(C)O)nn2)cc1 (configuration not stated) | 19.9 |
| c1cncc(COCC2CN(Cc3ccco3)Cc3nccn3C2)c1 (configuration not stated) | -6.39 |
